PDI inh: inhibitors of human PDI, primary screen, biochemical, turbidity, single point, plate reader | Protein disulfide-isomerase (Homo sapiens), P07237 | PDI insulin aggregation turbidity, A650, 90 min | inhibition, % at 10 µM | 0.052% of 350,000 active | AID 588391, 2011;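 active = mean inhibition across replicates of 30% or more, whatever share of single replicates reach that level; inconclusive = mean inhibition below 30% while every single replicate reaches 30%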
Target sequence (P07237 whole entry, looked up): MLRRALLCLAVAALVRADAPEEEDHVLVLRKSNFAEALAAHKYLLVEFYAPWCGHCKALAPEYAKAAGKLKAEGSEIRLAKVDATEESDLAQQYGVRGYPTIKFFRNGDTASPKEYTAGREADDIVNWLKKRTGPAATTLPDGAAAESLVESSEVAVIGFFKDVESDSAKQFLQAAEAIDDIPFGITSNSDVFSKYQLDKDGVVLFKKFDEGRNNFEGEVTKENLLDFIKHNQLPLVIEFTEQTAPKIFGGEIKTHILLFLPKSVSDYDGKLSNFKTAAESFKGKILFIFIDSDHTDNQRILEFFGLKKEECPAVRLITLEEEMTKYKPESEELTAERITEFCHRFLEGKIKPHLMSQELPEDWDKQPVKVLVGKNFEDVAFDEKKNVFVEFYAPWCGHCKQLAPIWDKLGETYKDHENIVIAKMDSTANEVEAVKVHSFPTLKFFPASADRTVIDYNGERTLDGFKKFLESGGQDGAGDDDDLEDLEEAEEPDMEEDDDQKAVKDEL
AF4-AF9 inh: inhibitors of AF4 peptide binding to AF9, primary screen, biochemical, AlphaScreen, biotin-AF4 peptide, FLAG-AF9, single point; Protein AF-9 (Homo sapiens), P42568; inhibition, % at 10 µM; 0.47% of 350,000 active; AID 651704, 2012;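 active = every replicate reaching a set inhibition limit, whatever the replicate mean, cut at about 25% in these data; inconclusive = mean inhibition reaches that limit but some replicates miss it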;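 note: 0% = plate neutral control median and 100% = total signal loss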
ERAP1 HTS inh: human ERAP1 aminopeptidase inhibitors, primary screen, biochemical, single point, plate reader. AID 652197, 2013. recombinant ERAP1, Leu-AMC fluorescence, 60 min. Endoplasmic reticulum aminopeptidase 1 (Homo sapiens), Q9NZ08. 0.15% of 340,000 active. inhibition, % at 10.7 µM;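 active = mean replicate inhibition of at least 30%, or all replicates individually reaching that 30% level; inactive = mean below 30% and not every replicate reaching it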;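 note: 0% = neutral control wells and 100% = L-leucinethiol positive control wells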
DENV2 CPE: inhibitors of DENV2 cytopathic effect, primary screen, cell-based, plate reader, single concentration; DENV2-infected cells, cytopathic effect rescue; CPE inhibition, % at 9.99 µM; 1.7% of 350,000 active; AID 651640, 2012; in the data active = CPE inhibition above about 20%, passing the limit was not always enough; inconclusive = no clear call, values can overlap the other calls; tested in BHK-21 cells;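 note: 0% = median of neutral control wells and 100% = median of positive control wells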
ERp5 inh: inhibitors of ERp5-driven insulin aggregation, primary screen, biochemical, turbidity, absorbance 650 nm, single point; 0.05% of 350,000 active; inhibition, % at 9.99 µM; 90 min;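 active = mean replicate inhibition above about 25%, with every replicate also reaching it, limit read from the data, passing the limit was not always enough; inconclusive = only one of those two criteria met; inactive = neither criterion met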
Numbers without * were called inactive; ? = inconclusive; / = no result shown; ! = not active in a repeat. Most compounds without a hit are left out; they make up all but 1.8% or so of the library.

SMILES	PDI inh	AF4-AF9 inh	ERAP1 HTS inh	DENV2 CPE	ERp5 inh
COc1ccc(-c2cc(=O)oc3cc(OC(C)C(=O)NC(Cc4c[nH]c5ccc(O)cc45)C(=O)O)ccc23)cc1 (stereo unspecified)	/	-3.8	30.7*	?	6.3
O=C(NCC[C@@H]1CC[C@@H](NS(=O)(=O)c2cccc(F)c2)[C@@H](CO)O1)C1CCOCC1	/	-1.6	0.4	6.3	1.1
CC(=O)c1ccc(OC(C)C(=O)NC2CCCCC2C)cc1 (stereo unspecified)	-1.4	0.6	1.1	66.7*	1.6
CN1CCC(=O)N([C@H](CN=[N+]=[N-])Cc2ccccc2)CC1	-1.2	42.9*	0.4	18.0	-7.1
NCCCCCCNC(=O)[C@H]1C[C@H]2C(=O)N[C@@H](Cc3ccccc3)C(=O)N2[C@H]1c1cccc(OCCO)c1	/	-3.0	2.3	21.2*	1.9
C[C@H]1CN([C@@H](C)CO)C(=O)Cc2cc(NC(=O)NC3CCCCC3)ccc2O[C@H]1CN(C)Cc1ccc(-c2ccccc2)cc1	/	-0.7	0.0	-24.7	-1.0
C[C@@H]1CN([C@@H](C)CO)C(=O)c2cc(NC(=O)Nc3ccc(F)cc3)ccc2O[C@@H](C)CCCCO[C@@H]1CN(C)CC1CCCCC1	/	-4.0	0.1	1.8	-1.4
CCCC(=O)Nc1ccc2c(c1)OC[C@@H](C)N(Cc1cccc(F)c1)C[C@H](C)[C@H](OC)CN(C)C2=O	/	2.3	2.8	-5.4	3.3
CCCNC(=O)NC[C@H]1[C@@H](c2ccc(C3=CCCC3)cc2)[C@H](CO)N1C(=O)CC	/	-1.3	2.4	-1.7	4.2
CC[C@]12c3[nH]c4cc(CCC(=O)N(C)C)ccc4c3CCN1C(=O)[C@@H](CC(=O)NCCC1=CCCCC1)C[C@@H]2C(=O)N1CCN(C(=O)C2CC2)CC1	-2.4	-1.9	-0.8	11.6	7.7
Cc1ccc(C(=O)NCC(=O)N2CCCC(C(F)(F)F)C2)s1 (stereo unspecified)	-2.8	1.9	-0.3	-1.9	0.6
COc1cccc(NC(=O)N2CC(=O)N3[C@H](C2)[C@H](c2ccc(C4=CCCCC4)cc2)[C@@H]3CO)c1	/	5.5	/	-11.0	-1.4
COCC#Cc1ccc2c(c1)O[C@@H](CN(C)CC1CCOCC1)[C@H](C)CN([C@@H](C)CO)S2(=O)=O	/	-2.9	-0.1	-0.3	-0.3
COc1ccc(S(=O)(=O)N(C)C[C@H]2OCc3cnnn3CCCC(=O)N([C@@H](C)CO)C[C@H]2C)cc1	-2.1	1.8	-3.5	63.9*!	-1.5
Cn1ccc2c(N3CCCC3)cc3c(c21)C1CCC3C1 (stereo unspecified)	/	30.5*	/	?	-2.7
COc1ccc(-c2cc(C(=O)NCCCN3CCCC3=O)c3ccccc3n2)cc1	7.4	-9.2	3.4	58.2*	0.3
C[C@H](CO)N1C[C@H](C)[C@H](CN(C)S(=O)(=O)c2ccccc2)OCCCC[C@H](C)Oc2ccc(NC(=O)Nc3ccccc3)cc2C1=O	/	0.7	2.2	-2.0	-5.1
COCCn1c(C)cc(C(=O)CSc2nc3ccccc3c(=O)n2Cc2ccco2)c1C	-2.8	0.5	2.8	22.9*	6.3
O=C(C[C@H]1C[C@H]2c3cc(NC(=O)Nc4ccccc4)ccc3O[C@H]2[C@@H](CO)O1)NCc1ccccc1	/	0.1	-6.3	1.6	7.0
C#CCOCCOCCOCCNc1nc(N2CCOCC2)nc(N2CCN(C(=O)[C@H](CCCCN)n3cc(CCC(=O)O)nn3)CC2)n1	-1.9	-0.5	-8.0	?	-3.5
N#C[C@H]1[C@@H](c2ccc(/C=C/c3ccccc3)cc2)[C@@H](CO)N1C(=O)C1CCCC1	/	-1.3	1.2	4.8	-2.4
COc1ccccc1NC(=O)N[C@H]1CC[C@H](CCNS(=O)(=O)c2ccc(C)cc2)O[C@H]1CO	/	-2.7	-0.4	21.8*	1.5
O=C(CCl)Nc1ccc(N2CCCCCC2)cc1	18.9	50.9*	-4.6	3.3	-1.2
COc1ccc(C#Cc2cccc(-c3nc(C(=O)N4CCN(C)CC4)cc4c3[C@@H](CCO)N(S(=O)C(C)(C)C)C4)c2)cc1OC (stereo partly specified)	/	2.1	-15.3	-3.4	-1.1
CC(=O)Nc1ccc2c(O)cc(S(=O)(=O)O)cc2c1	5.8	-1.2	2.1	3.1	0.8
SMILES	PDI inh	AF4-AF9 inh	ERAP1 HTS inh	DENV2 CPE	ERp5 inh
CC(C)(C)N1C(=O)c2ccc(C(=O)Nc3ccc(O)cc3)cc2C1=O	3.0	3.6	0.0	54.3*	0.4
Cc1cccc(CN2C[C@]34C=C[C@@H](C[C@@H]3S2(=O)=O)O4)c1	-5.5	/	1.9	48.1*	-2.4
COc1ccc(CN(C)C[C@H]2OCCCC[C@@H](C)Oc3ccc(NC(=O)NC(C)C)cc3C(=O)N([C@H](C)CO)C[C@H]2C)cc1	/	4.1	0.1	85.5*	1.7
C/C=C/c1ccc([C@@H]2[C@@H](CNC(C)=O)N(C(=O)Cc3cccnc3)[C@H]2CO)cc1	/	/	/	6.0	/
Cc1ccc(S(=O)(=O)N[C@@H]2CC[C@@H](CCNC(=O)C3CCOCC3)O[C@@H]2CO)cc1	/	-7.3	3.7	2.7	3.3
C[C@H](CO)N1C[C@H](C)[C@@H](CN(C)C(=O)Cc2ccccc2)OCCCC[C@H](C)Oc2ccc(NC(=O)Nc3cccc4ccccc34)cc2C1=O	/	-1.7	0.6	23.6*	-2.1
C[C@H](CO)N1C[C@H](C)[C@H](CN(C)C(=O)Nc2cccc3ccccc23)Oc2ncc(-c3cccc(C(F)(F)F)c3)cc2C1=O	/	6.0	1.7	17.7	-1.8
C[C@@H]1CN([C@@H](C)CO)C(=O)Cc2cc(NC(=O)Nc3ccc4c(c3)OCO4)ccc2O[C@H]1CN(C)CC1CCCCC1	/	26.8*	1.2	7.7	5.4
N#C[C@@H]1[C@@H](c2ccc(-c3ccc(F)cc3)cc2)[C@H](CO)N1c1nc(-c2ccccc2)cs1	/	0.0	1.8	60.9*	10.8
CC1(C(=O)NCc2cccc(C(F)(F)F)c2)CCN1Cc1cc2ccccc2o1 (stereo unspecified)	-7.2	2.1	0.6	55.6*	3.8
O=C(C[C@H]1CC[C@H]2[C@@H](COC[C@@H](O)CN2Cc2cccc(C(F)(F)F)c2)O1)NCc1ccc(F)cc1	/	0.5	-1.0	110.7*	20.6
COc1ccc(CN(C)C[C@@H]2OCCCC[C@H](C)Oc3ccc(NC(=O)NC(C)C)cc3C(=O)N([C@H](C)CO)C[C@H]2C)cc1	/	-7.1	-1.6	4.6	-1.7
C[C@@H]1CN([C@H](C)CO)C(=O)Cc2cc(NC(=O)Nc3cccc4ccccc34)ccc2O[C@@H]1CN(C)C(=O)NC1CCCCC1	/	-0.8	2.3	22.0*	-0.1
CCOC(=O)c1sc(NC(=O)c2ccncc2)c(C#N)c1C	-4.3	3.5	2.3	43.3*	6.5
Cc1noc(C)c1NC(=O)Nc1ccc2c(c1)C(=O)N([C@@H](C)CO)C[C@@H](C)[C@H](CN(C)C(=O)Nc1cccc3ccccc13)O2	/	-4.6	-0.1	13.0	3.0
CN(C)CCCn1c(=O)n(C2CCCCC2)c(=O)c2c3c(sc21)CCCCC3	19.4	27.8*	-0.1	10.2	-0.8
